Assay [1] in a line: NCI Yeast Anticancer Drug Screen. Data for the rad50 strain (AID 155).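 Also: 0% = growth of vehicle-only cultures of the same strain.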 As to conditions: S. cerevisiae rad50 strain growth inhibition, hits give high values. An outline of the steps: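 Readout: growth inhibition relative to vehicle-treated cultures. Compound exposure was carried out in a genetically defined yeast strain deficient in DNA damage repair.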
Assay [2] is described as follows: NCI Yeast Anticancer Drug Screen. Data for the mec2-1 strain (AID 157). The note with it: S. cerevisiae mec2-1 strain, hits give high values. The gist of the method:
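Using mec2-1 yeast: add compound, measure growth, express inhibition versus vehicle-treated cultures.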

A short description of assay [3]: NCI Yeast Anticancer Drug Screen. Data for the sgs1 mgt1 strain (AID 161).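 Also: 0% = growth of cultures given vehicle only.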 As to conditions: S. cerevisiae sgs1 mgt1 strain, hits give high values. The gist of the method: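 Compounds are added to genetically altered yeast, and growth is compared with cultures given vehicle alone to give percent inhibition.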
Assay [4] in a line: NCI Yeast Anticancer Drug Screen. Data for the cln2 rad14 strain (AID 165).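 Also: 0% = growth equal to vehicle treated cultures.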 The note with it: S. cerevisiae cln2 rad14 strain, hits give high values. An outline of the steps:
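Yeast strain cln2 rad14, bearing defects in cell cycle control and DNA repair, serves as the test system; values reflect growth inhibition compared with vehicle.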

A short description of assay [5]: NCI Yeast Anticancer Drug Screen. Data for the bub3 strain (AID 167). As to conditions: S. cerevisiae bub3 mutant strain, hits give high values. The gist of the method:
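Readout: yeast growth inhibition, expressed relative to vehicle-only wells. The test organism is a mutant strain from a panel with lesions in DNA repair or checkpoint genes.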

Assay [6] can be described thus: NCI Yeast Anticancer Drug Screen. Data for the mlh1 rad18 strain (AID 175). The note with it: S. cerevisiae mlh1 rad18 strain growth inhibition, hits give high values. An outline of the steps: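 Steps: expose repair-defective yeast to compound; measure growth; express inhibition against vehicle-treated controls.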
Setting [7] is: at 5.0 µM (retest, dose inferred, filed as 0.5).
The mark [8] stands for this setting: at 50.0 µM (retest, dose inferred, filed as 5.0).

SMILES strings stand for the structures. About 79,000 compounds went through this panel and 15% of them were active in at least one assay; those are over-represented in the sample as a whole. Unmarked numbers belong to inactive results. The source made the active and inactive calls. Rule as the data show it: active = growth inhibition above about 70%; inactive = the rest.

Take `O=C(O)c1cccc2c1Oc1c(cccc1C(=O)O)S2`: the growth inhibition is 3% in assay [1] (setting [7]); 1% in assay [1] (setting [8]); 98.3% (active) in assay [1] (at 50.0 µM); 0% in assay [2] (setting [7]); 9% in assay [2] (setting [8]); 98.2% (active) in assay [2] (at 50.0 µM). Further, the growth inhibition in assay [3] (setting [7]) is 0%; in assay [3] (setting [8]), 3%; in assay [3] (at 50.0 µM), 98.3% (active); in assay [4] (setting [7]), 2%; in assay [4] (setting [8]), 6%; in assay [4] (at 50.0 µM), 98.2% (active). For the same molecule, the growth inhibition in assay [5] (setting [7]) is 1%; in assay [5] (setting [8]), 1%; in assay [5] (at 50.0 µM), 98.8% (active); in assay [6] (setting [7]) it was 2%; in assay [6] (setting [8]), -2%; in assay [6] (at 50.0 µM), 98.5% (active).
For `NN(Cc1ccccc1)c1ccccc1`, the growth inhibition was 50% in assay [1] (setting [7]); 83% (active) in assay [1] (setting [8]); 89.3% (active) in assay [1] (at 50.0 µM); 47% in assay [2] (setting [7]); 87% (active) in assay [2] (setting [8]); 91.7% (active) in assay [2] (at 50.0 µM). Besides, the growth inhibition in assay [3] (setting [7]) was 20%; in assay [3] (setting [8]), 100% (active); in assay [3] (at 50.0 µM), 91.8% (active); in assay [4] (setting [7]) it was 43%; in assay [4] (setting [8]), 99% (active); in assay [4] (at 50.0 µM) it was 90% (active). The growth inhibition in assay [5] (setting [7]) was 40%; in assay [5] (setting [8]) it was 99% (active); in assay [5] (at 50.0 µM), 90.5% (active); in assay [6] (setting [7]) it was 27%; in assay [6] (setting [8]), 77% (active); in assay [6] (at 50.0 µM) it was 88.6% (active).
Take `O=C(O)c1ccc([N+](=O)[O-])o1`: the growth inhibition is 6% in assay [1] (setting [7]); 32% in assay [1] (setting [8]); 61% in assay [1] (at 50.0 µM); 1% in assay [2] (setting [7]); 16% in assay [2] (setting [8]); 25.1% in assay [2] (at 50.0 µM). Also, the growth inhibition in assay [3] (setting [7]) was 4%; in assay [3] (setting [8]), 27%; in assay [3] (at 50.0 µM), 70.8% (active); in assay [4] (setting [7]), 3%; in assay [4] (setting [8]), 11%; in assay [4] (at 50.0 µM), 17.6%. Also, the growth inhibition in assay [5] (setting [7]) is -3%; in assay [5] (setting [8]) it was 10%; in assay [5] (at 50.0 µM), 38.3%; in assay [6] (setting [7]), 6%; in assay [6] (setting [8]) it was 41%; in assay [6] (at 50.0 µM), 71.5% (active).
In the case of `Brc1ccc(-c2c3ccccc3cc3c2ccc2ccccc23)cc1`, the growth inhibition in assay [1] (setting [7]) is 1%; in assay [1] (setting [8]) it was -14%; in assay [1] (at 50.0 µM) it was 42.9%; in assay [2] (setting [7]) it was 1%; in assay [2] (setting [8]), -10%; in assay [2] (at 50.0 µM) it was 30.2%. Also, the growth inhibition in assay [3] (setting [7]) is 2%; in assay [3] (setting [8]), 1%; in assay [3] (at 50.0 µM) it was 47.8%; in assay [4] (setting [7]), -2%; in assay [4] (setting [8]), -24%; in assay [4] (at 50.0 µM), 74.5% (active). For the same molecule, the growth inhibition in assay [5] (setting [7]) is -5%; in assay [5] (setting [8]), 26%; in assay [5] (at 50.0 µM) it was 38.1%; in assay [6] (setting [7]), -4%; in assay [6] (setting [8]) it was -9%; in assay [6] (at 50.0 µM) it was 47.1%.
With `CCCCCCC(/C=C/c1c(Cl)cccc1Cl)=N\O`, the growth inhibition in assay [1] (setting [7]) is -4%; in assay [1] (setting [8]), 24%; in assay [1] (at 50.0 µM), 83.4% (active); in assay [2] (setting [7]) it was -4%; in assay [2] (setting [8]), 46%; in assay [2] (at 50.0 µM), 91.7% (active). The growth inhibition is -6% in assay [3] (setting [7]); 67% in assay [3] (setting [8]); 91.3% (active) in assay [3] (at 50.0 µM); -1% in assay [4] (setting [7]); 12% in assay [4] (setting [8]); 69.1% in assay [4] (at 50.0 µM). Moreover, the growth inhibition in assay [5] (setting [7]) was -4%; in assay [5] (setting [8]) it was 53%; in assay [5] (at 50.0 µM), 92.8% (active); in assay [6] (setting [7]), -10%; in assay [6] (setting [8]), 56%; in assay [6] (at 50.0 µM) it was 94.2% (active).
Consider `CCOC(=O)C1=C(c2ccccc2)N(C)c2ccccc2S1`, for which the growth inhibition was 4% in assay [1] (setting [7]); 55% in assay [1] (setting [8]); 75.9% (active) in assay [1] (at 50.0 µM); 4% in assay [2] (setting [7]); 92% (active) in assay [2] (setting [8]); 80.7% (active) in assay [2] (at 50.0 µM). The growth inhibition in assay [3] (setting [7]) is 5%; in assay [3] (setting [8]) it was 64%; in assay [3] (at 50.0 µM), 76.2% (active); in assay [4] (setting [7]), -1%; in assay [4] (setting [8]), -7%; in assay [4] (at 50.0 µM), -0.8%. Further, the growth inhibition is 2% in assay [5] (setting [7]); 78% (active) in assay [5] (setting [8]); 87% (active) in assay [5] (at 50.0 µM); 1% in assay [6] (setting [7]); 62% in assay [6] (setting [8]); 67.2% in assay [6] (at 50.0 µM).
Regarding `Cc1ccc(O)cc1CCCCO`, the growth inhibition in assay [1] (setting [7]) was 2%; in assay [1] (setting [8]), -4%; in assay [1] (at 50.0 µM), -7.45%; in assay [2] (setting [7]), 0%; in assay [2] (setting [8]) it was -1%; in assay [2] (at 50.0 µM) it was -2.1%. Also, the growth inhibition in assay [3] (setting [7]) is -1%; in assay [3] (setting [8]) it was -2%; in assay [3] (at 50.0 µM), -3.55%; in assay [4] (setting [7]), -2%; in assay [4] (setting [8]), 7%; in assay [4] (at 50.0 µM), 74.6% (active). The growth inhibition is -11% in assay [5] (setting [7]); 0% in assay [5] (setting [8]); -5.95% in assay [5] (at 50.0 µM); 0% in assay [6] (setting [7]); -2% in assay [6] (setting [8]); -3.45% in assay [6] (at 50.0 µM).
With `CC(C)(C)c1cc(C(=O)[O-])c([OH2+])c(C(C)(C)C)c1.CC(C)(C)c1cc(C(=O)[O-])c([OH2+])c(C(C)(C)C)c1.[Mn+2]`, the growth inhibition was 22% in assay [1] (setting [7]); 59% in assay [1] (setting [8]); 99% (active) in assay [1] (at 50.0 µM); 27% in assay [2] (setting [7]); 60% in assay [2] (setting [8]); 98.8% (active) in assay [2] (at 50.0 µM). Also, the growth inhibition is 21% in assay [3] (setting [7]); 42% in assay [3] (setting [8]); 98.5% (active) in assay [3] (at 50.0 µM); 42% in assay [4] (setting [7]); 78% (active) in assay [4] (setting [8]); 97% (active) in assay [4] (at 50.0 µM). The growth inhibition is 21% in assay [5] (setting [7]); 49% in assay [5] (setting [8]); 97% (active) in assay [5] (at 50.0 µM); 28% in assay [6] (setting [7]); 71% (active) in assay [6] (setting [8]); 98.2% (active) in assay [6] (at 50.0 µM).
For the molecule `O=[N+]([O-])/C=C/c1c[nH]c2c1ccc1ccccc12`, the growth inhibition in assay [1] (setting [7]) was 42%; in assay [1] (setting [8]), 92% (active); in assay [1] (at 50.0 µM), 84.4% (active); in assay [2] (setting [7]) it was 53%; in assay [2] (setting [8]), 90% (active); in assay [2] (at 50.0 µM), 84.7% (active). For the same molecule, the growth inhibition in assay [3] (setting [7]) is 59%; in assay [3] (setting [8]) it was 81% (active); in assay [3] (at 50.0 µM), 94.2% (active); in assay [4] (setting [7]), 30%; in assay [4] (setting [8]), 93% (active); in assay [4] (at 50.0 µM), 89% (active). Also, the growth inhibition in assay [5] (setting [7]) was 88% (active); in assay [5] (setting [8]), 95% (active); in assay [5] (at 50.0 µM), 75.3% (active); in assay [6] (setting [7]), 55%; in assay [6] (setting [8]), 94% (active); in assay [6] (at 50.0 µM) it was 93.5% (active).

Source of the values: PubChem BioAssay (NCI).
